# According to PubChem BioAssay (NCATS):
# Where “and” joins values, the source holds several entries; their conditions need not be identical. Equal entries are not always repeated. Inconclusive results are not listed. Calls of active or inactive are those of the source. Unless noted, calls come from the whole dose curve; as a rule, active = well fitted curve in the direction sought with a large enough effect; inconclusive = small, poorly fitted or top-dose-only effect, or another doubt; inactive = no such curve, though single readings can be large; an effect the other way counts as inactive or inconclusive.
# Experiments:
# [1] = biological target: Cytochrome P450 2D6 (Homo sapiens) (UniProt P10635); assay: Cytochrome P450 family 2 subfamily D member 6 (CYP2D6) small molecule antagonists: luciferase biochemical (cell-free) qHTS assay (AID 1645840; active = well fitted curve in the direction sought with a large enough effect in the repeat runs; an effect the other way counts as inactive or inconclusive; note: nearly all actives have a fitted effect of over 55% in size)
# Procedure, shortened: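 P450-Glo luminescent screen: recombinant CYP2D6 enzyme–proluciferin substrate mix preincubated with compound 10 min at room temperature, then NADPH regeneration added for 1 h at room temperature. Detection reagent added for 20 min; luciferin light read as relative luminescence units.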
# [2] = biological target: Cytochrome P450 2C9 (Homo sapiens) (UniProt P11712); assay: Cytochrome P450 family 2 subfamily C member 9 (CYP2C9) small molecule antagonists: luciferase biochemical (cell-free) qHTS assay (AID 1645842; active = well fitted curve in the direction sought with a large enough effect in the repeat runs; an effect the other way counts as inactive or inconclusive; note: nearly all actives have a fitted effect of over 55% in size)
# Procedure, shortened: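 Luminescence, after 20 min with luciferin detection reagent, reflected CYP2C9 turnover during a 1 h NADPH-driven reaction at 37C. Enzyme-substrate mix contained 0.4% bovine serum albumin and was preincubated with compound 10 min at room temperature.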
# [3] = Primary qHTS for inhibitors of nuclear receptor binding SET domain protein 2 (NSD2) in an isogenic RCH-ACV NSD2 p.E1099K mutant (9B) (AID 1645876); note: nearly all actives have a fitted effect of over 70% in size
# [4] = Primary qHTS for inhibitors of nuclear receptor binding SET domain protein 2 (NSD2) in an RCH-ACV wild type WT cells (2C) (AID 1645877); note: nearly all actives have a fitted effect of over 70% in size
# Potency is the fitted concentration of half-maximal effect.
# Chain of Cytochrome P450 2D6 (Homo sapiens) (P10635 whole entry, looked up): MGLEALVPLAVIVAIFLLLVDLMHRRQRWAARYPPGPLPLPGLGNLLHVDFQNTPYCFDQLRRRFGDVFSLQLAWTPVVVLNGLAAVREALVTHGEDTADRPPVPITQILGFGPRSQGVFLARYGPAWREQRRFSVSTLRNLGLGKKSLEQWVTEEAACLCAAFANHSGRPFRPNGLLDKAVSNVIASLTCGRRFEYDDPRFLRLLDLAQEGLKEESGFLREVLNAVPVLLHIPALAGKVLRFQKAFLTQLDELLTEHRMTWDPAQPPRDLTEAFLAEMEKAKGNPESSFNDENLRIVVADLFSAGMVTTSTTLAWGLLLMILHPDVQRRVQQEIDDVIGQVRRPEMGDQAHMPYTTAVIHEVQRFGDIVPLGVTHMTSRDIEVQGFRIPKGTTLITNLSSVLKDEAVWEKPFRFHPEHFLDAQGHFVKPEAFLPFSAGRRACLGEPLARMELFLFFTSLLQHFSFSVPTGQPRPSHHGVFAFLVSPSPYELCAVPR
# Chain of Cytochrome P450 2C9 (Homo sapiens) (P11712 whole entry, looked up): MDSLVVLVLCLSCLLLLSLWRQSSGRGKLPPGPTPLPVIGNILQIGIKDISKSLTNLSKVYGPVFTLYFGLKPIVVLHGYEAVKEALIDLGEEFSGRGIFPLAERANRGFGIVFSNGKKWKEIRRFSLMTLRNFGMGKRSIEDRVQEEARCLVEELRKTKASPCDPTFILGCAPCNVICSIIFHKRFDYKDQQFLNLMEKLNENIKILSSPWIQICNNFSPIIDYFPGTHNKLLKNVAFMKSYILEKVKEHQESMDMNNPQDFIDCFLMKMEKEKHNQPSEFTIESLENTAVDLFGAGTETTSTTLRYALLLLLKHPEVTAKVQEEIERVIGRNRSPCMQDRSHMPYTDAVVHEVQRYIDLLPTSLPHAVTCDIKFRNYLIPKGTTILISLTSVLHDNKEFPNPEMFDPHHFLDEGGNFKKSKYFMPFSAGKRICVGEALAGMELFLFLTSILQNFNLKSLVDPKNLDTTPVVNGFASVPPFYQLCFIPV
Structure (SMILES),Potency [1],Potency [2],Potency [3],Potency [4]
O=C(Nc1ccc(CN2CCOCC2)cc1)c1ccc(-c2cccc(Cl)c2)o1,15.1 µM (active),19 µM (active),16.3 µM (active),11.5 µM (active)
CN(C)CCN(Cc1ccc(-c2ccc(CNCCc3ccccc3)cc2)cc1)C(=O)CCC1CCCC1,0.601 µM (active),19 µM (active),2.58 µM (active),2.3 µM (active)
CCCCC1CCN(CCCN2C(=O)CCc3ccccc32)CC1,0.756 µM (active),inactive,20.5 µM (active),11.5 µM (active)
COc1cc(OC)c2c(=O)[nH]c(-c3cc(C)c(OCCO)c(C)c3)nc2c1,inactive,12 µM (active) and 10.7 µM (active),12.9 µM (active) and 14.8 µM (active),10.3 µM (active) and 11.8 µM (active)
O=C(NNc1nc2cc(F)ccc2n2cccc12)c1cnccn1,inactive,inactive,0.817 µM (active),0.916 µM (active)
O=C(Nc1cccnc1)c1cc(-c2ccnc(F)c2)ccc1OCc1ccccc1,inactive,1.51 µM (active),inactive,inactive
C#CCNCc1cc2cc(OCc3ccccc3)ccc2[nH]1,23.9 µM (active),3.79 µM (active),inactive,inactive
COC(=O)N1CCC(n2ncc3c(N4CCOCC4)nc(-c4ccc(NC(=O)NC5CC5)cc4)nc32)CC1,16.9 µM (active),3.38 µM (active),0.0817 µM (active),0.115 µM (active)
Oc1ccc(-c2cnc3ccc(NCc4ccco4)nn23)cc1,1.69 µM (active),0.756 µM (active),1.83 µM (active),1.83 µM (active)
CCOC(=O)c1cnn(-c2ccccc2)c1NC(=O)c1cc2nc(-c3ccco3)cc(C(F)(F)Cl)n2n1,inactive,3.38 µM (active),inactive,inactive
COc1cc2c(cc1OCCCN1CCCC1)N=C(N)C21CCC1,23.9 µM (active),inactive,inactive,inactive
CCC(C)CNCC(=O)N1CCC2SC=CC2C1COc1cccc(C)c1 (centres undefined),0.0756 µM (active),12 µM (active),23 µM (active),18.3 µM (active)
Cc1cc(F)ccc1[C@H]1C[C@@H](N2CCN3C(=O)CC[C@H]3C2)CCN1C(=O)N(C)[C@H](C)c1cc(C(F)(F)F)cc(C(F)(F)F)c1,13.5 µM (active),10.7 µM (active),23 µM (active),14.5 µM (active)
COC1CCN(c2cccc(-c3cc(NC(C)=O)nc(-n4nc(C)cc4C)n3)n2)CC1,6.01 µM (active),10.7 µM (active),20.5 µM (active),16.3 µM (active)
COC(=O)c1ccc2c(c1)[nH]c1ncnc(NCCCN3CCCCC3)c12,inactive,inactive,16.3 µM (active),16.3 µM (active)
CNc1cccc(CCOc2ccc3c(c2)CN(CC(F)(F)F)C(=O)[C@H](CC(=O)O)C3)n1,inactive,inactive,inactive,inactive
COc1ccc(-c2ccc3c(N4CCOCC4C)nc(N4CCOCC4C)nc3n2)cc1CO (centres undefined),inactive,4.77 µM (active),0.0325 µM (active),0.0515 µM (active)
COc1ccc(CNc2nc(N(CCO)CCO)nc3c2ncn3C(C)C)cc1,inactive,3.79 µM (active),7.42 µM (active),5.25 µM (active)
COc1cc(F)c(C(C)C)cc1-c1ccc(C(F)(F)F)cc1CN1C(=O)OC(c2cc(C(F)(F)F)cc(C(F)(F)F)c2)C1C (centres undefined),inactive,inactive,inactive,inactive
OC(c1ccc(-c2ccc(CN3CCN(Cc4ccncc4)CC3)cc2)c(F)c1)(C(F)(F)F)C(F)(F)F,3.38 µM (active),1.34 µM (active),inactive,inactive
O=C(NCCN1CCOCC1)c1cc2c(Oc3ccc(NC(=O)C4(C(=O)Nc5ccc(F)cc5)CC4)cc3)ccnc2[nH]1,19 µM (active),12 µM (active),23 µM (active),12.9 µM (active)
NCC1CCN(c2nccc(-c3ccc4ccccc4c3)n2)CC1,9.52 µM (active),0.849 µM (active),1.86 µM (active),1.18 µM (active)
Cn1ncnc1[C@@H]1c2n[nH]c(=O)c3cc(F)cc(c23)N[C@H]1c1ccc(F)cc1,inactive,inactive,20.5 µM (active),9.16 µM (active)
Cc1cc2sc(NC(=O)Cc3ccccc3)nc2cc1Cl,inactive,inactive,inactive,inactive
CC#CC(=O)Nc1ccc2ncnc(Nc3cccc(Br)c3)c2c1,inactive,inactive,1.29 µM (active) and 1.3 µM (active),1.03 µM (active) and 1.16 µM (active)
NC(=O)N1CCC(CC(=O)N2CCC(C3c4ncc(Br)cc4CCc4cc(Cl)cc(Br)c43)CC2)CC1 (centres undefined),16.9 µM (active),12 µM (active),7.28 µM (active),6.49 µM (active)
